We go through twelve compounds from PubChem BioAssay (NCATS).

The nature of experiment [1]: qHTS drug screen for cell cycle checkpoint inhibitors in PARPi-resistant BRCA-mutant ovarian cancer cell lines. (AID 1963452; calls by dose curve). Conditions: PEO1/OlaR viability, CellTiter-Glo luminescence, 96 h, stronger effect = lower value. The essentials: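 PEO1, PEO4 and PEO1/OlaR ovarian cancer cells, 600 per well, exposed 96 h at 37C to a dilution series. Viability read by CellTiter-Glo luminescence, normalized to DMSO and empty wells; activity summarized as Z-AUC.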

A short description of experiment [2]: qHTS profiling for inhibitors of Plasmodium falciparum proliferation (AID 504749). Further: potency means the concentration at half of the fitted maximal effect.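 On activity, negative = inhibition: 0% = DMSO vehicle and full inhibition = artemisinin control.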 On all read-outs here: nearly all actives have a fitted effect of over 60% in size. As to conditions: P. falciparum in erythrocytes, SYBR Green DNA, 72 h; for activity, negative = inhibition: at 28.7 µM (top of the series). The essentials: (§1)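 P. falciparum-infected erythrocytes (0.3% parasitemia, 2.5% hematocrit final) were exposed to compounds for 72 h at 37 C in 5% CO2, then lysed with SYBR Green buffer overnight at room temperature; parasite DNA fluorescence was normalized to artemisinin and DMSO controls.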

The next experiment deals with AA1029. The description is as above. As to conditions: P. falciparum in erythrocytes, SYBR Green DNA, 72 h; series mostly up to 28.7 µM. The essentials:
as §1

The next experiment relates to AS120. The experiment is described as above. Conditions: P. falciparum in erythrocytes, SYBR Green DNA, 72 h; series mostly up to 28.7 µM. The essentials: as §1
A further experiment relates to ATS189. The experiment is described as above. Conditions: P. falciparum in erythrocytes, SYBR Green DNA, 72 h; series mostly up to 28.7 µM. The method in brief:
as §1

Experiment [3] in a line: qHTS for identification of novel therapeutic agents for treatment of microphthalmiaassociated transcription factor (MiT) renal cell carcinoma (RCC) (AID 1963991; calls by dose curve; further: potency means the concentration at half of the fitted maximal effect). As to conditions: CellTiter-Glo, 48 h; for z-score: stronger effect = lower value. The method in brief:
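Three TFE3-fusion RCC lines (UOK109, UOK124, UOK145), 500 cells/well in complete medium, were treated with MIPE 4.0 compounds for 48 hours at 37 C. Viability was by CellTiter-Glo luminescence, normalized to DMSO (100%) and empty wells (0%); curves fitted over 11 concentrations.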

The next experiment has as its system 3D7. The experiment is described as follows: qHTS profiling for inhibitors of Plasmodium falciparum proliferation (AID 504749). Further: nearly all actives have a fitted effect of over 60% in size. Further: potency means the concentration at half of the fitted maximal effect.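 On activity, negative = inhibition: 0% = DMSO vehicle and full inhibition = artemisinin control.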 Conditions: P. falciparum in erythrocytes, SYBR Green DNA, 72 h; series mostly up to 28.7 µM. The essentials: as §1
The next experiment concerns 7G8. The experiment is described as above. Conditions: P. falciparum in erythrocytes, SYBR Green DNA, 72 h; series mostly up to 28.7 µM. The essentials: as §1
Setting [4] is: measured here: PEO1 parental Z-AUC.
Setting [5] is: TFE3-RCC UOK109 viability, measured here: UOK109 Z-AUC.
Where [6] appears, read: TFE3-RCC viability, measured here: UOK124 Z-AUC.
The mark [7] stands for this setting: TFE3-RCC viability, measured here: UOK145 Z-AUC.

Inconclusive results are not listed. Calls of active or inactive are those of the source. Unless noted, the call rests on the fitted dose curve; in most records, active means well fitted inhibition curve with a large enough effect; inconclusive means small, poorly fitted or top-dose-only effect; inactive means flat fitted curve, though single readings scatter.

With `Clc1ccc(C(c2ccccc2Cl)C(Cl)Cl)cc1` (centres undefined), the Z-AUC in experiment [1] was -0.334 (inactive); in experiment [1] (setting [4]), 0.14; in experiment [1] (measured here: PEO4 Z-AUC), 0.236. Further, the activity, negative = inhibition was -12.9% (inactive) in experiment [2] (parasite line A) and -9.4% (inactive) in experiment [2] (parasite line B). Further, the Potency entry in the experiment with AA1029, with AS120 and with ATS189 was “inactive” in each case.

For the compound `Cc1cn([C@H]2C=C[C@@H](CO)O2)c(=O)[nH]c1=O`, the z-score in experiment [3] (setting [5]) amounted to 0.266; in experiment [3] (setting [6]), 0.139; in experiment [3] (setting [7]), 0.201. The activity, negative = inhibition was 2.38% (inactive) in experiment [2] (parasite line A) and -3.42% (inactive) in experiment [2] (parasite line B). In addition, the Potency result in the experiment with 3D7, with 7G8, in the experiment on AA1029, in the experiment on AS120 and in the experiment on ATS189 was “inactive” each time.

As for `Cc1ccccc1N1C(=O)c2cc(S(N)(=O)=O)c(Cl)cc2NC1C` (centres undefined), the values for the z-score in experiment [3] (setting [5]), in experiment [3] (setting [6]) and in experiment [3] (setting [7]) were 0.956, 0.478 and -0.147, respectively.

Take `CN1CCN2c3ccccc3Cc3ccccc3C2C1` (centres undefined): the activity, negative = inhibition is 6.93% (inactive) in experiment [2] (parasite line A) and 3.33% (inactive) in experiment [2] (parasite line B). In addition, the Potency result with 3D7, in the experiment with 7G8, with AA1029, in the experiment on AS120 and in the experiment with ATS189 was “inactive” throughout.

In the case of `COc1ccccc1OCCNCC(O)COc1cccc2[nH]c3ccccc3c12` (centres undefined), the z-score turned out to be 0.499 in experiment [3] (setting [5]), 0.302 in experiment [3] (setting [6]) and 0.158 in experiment [3] (setting [7]). Further, the Potency was 8.91 µM (active) in the experiment on 7G8, 8.91 µM (active) with AA1029 and 3.98 µM (active) with AS120.

For the compound `COc1cc2c(c(OC)c1OC)-c1ccc(OC)c(=O)cc1[C@@H](NC(C)=O)CC2`, the activity, negative = inhibition in experiment [2] (parasite line A) is -2.78% (inactive); in experiment [2] (parasite line B) it was 6.74% (inactive). In addition, the Potency result in the experiment on 3D7, in the experiment with 7G8, with AA1029, with AS120 and in the experiment on ATS189 was “inactive” throughout.

With `COC(=O)Nc1nc2ccc(C(=O)c3cccs3)cc2[nH]1`, in experiment [3] (TFE3-RCC UOK109 viability, active = Z-AUC below -0.8 in all three lines), the Potency was 0.00833 µM (active). The z-score in experiment [3] (setting [5]) was -2.2; in experiment [3] (setting [6]) it was -3.02; in experiment [3] (setting [7]), -1.81. The values for the activity, negative = inhibition in experiment [2] (parasite line A) and in experiment [2] (parasite line B) were -6.79% (inactive) and 11.2% (inactive), respectively. The Potency entry with 3D7, with 7G8, in the experiment with AA1029, with AS120 and in the experiment with ATS189 was “inactive” in each case.

Take `CN1CCC(=C2c3ccccc3CC(=O)c3sccc32)CC1`: the Z-AUC in experiment [1] is 1.25 (inactive); in experiment [1] (setting [4]), 1.46; in experiment [1] (measured here: PEO4 Z-AUC) it was 0.927. Further, the results for the Potency (in experiment [2] (parasite line A); in the experiment with 7G8) were 5.01 µM (active) and 11.2 µM (active), respectively.

`Clc1ccc2c(c1)C(N1CCNCC1)=Nc1ccccc1O2`: the results for the z-score in experiment [3] (setting [5]), in experiment [3] (setting [6]) and in experiment [3] (setting [7]) were 0.826, 0.445 and 0.654, respectively. The activity, negative = inhibition in experiment [2] (parasite line A) was -18.9% (inactive). Besides, the Potency result in the experiment on 3D7 was “inactive”.

As for `Nc1nnc(-c2cccc(Cl)c2Cl)c(N)n1`, the values for the activity, negative = inhibition in experiment [2] (parasite line A) and in experiment [2] (parasite line B) were -17% (inactive) and -20% (inactive), respectively. Moreover, the Potency result with 3D7, in the experiment with 7G8, in the experiment on AA1029, with AS120 and with ATS189 was “inactive” in each case.

For `CN1CCC(=C2c3ccccc3C=Cc3ccccc32)CC1`, the Z-AUC in experiment [1] is 0.372 (inactive); in experiment [1] (setting [4]), 0.535; in experiment [1] (measured here: PEO4 Z-AUC) it was 0.739. Also, the values for the activity, negative = inhibition in experiment [2] (parasite line A) and in experiment [2] (parasite line B) were 13.5% (inactive) and 3.94% (inactive), respectively. The Potency result with 3D7, in the experiment with AA1029 and with ATS189 was “inactive” in each case.

Consider `Cc1cn([C@H]2C[C@H](N=[N+]=[N-])[C@@H](CO)O2)c(=O)[nH]c1=O`, for which the activity, negative = inhibition is -7.84% (inactive) in experiment [2] (parasite line A) and 9.23% (inactive) in experiment [2] (parasite line B). Further, the Potency entry with 3D7, with 7G8, with AA1029, in the experiment with AS120 and in the experiment on ATS189 was “inactive” throughout.
